Screening results (PubChem BioAssay)
An excerpt weighted towards active compounds, which were near 2.5% of everything screened.
Exocytosis inh: lytic granule exocytosis inhibition | TALL-104 LAMP-1 surface exposure, flow cytometry; cells stimulated with thapsigargin and PMA | inhibition, % at 10 µM | 360,000 compounds, 0.66% hits | AID 651702;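 active = inhibition above about 55%, limit read from the data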
rCAG RNA binder: r(CAG) repeat RNA binding. TO-PRO-1 dye displacement fluorescence. inhibition, % at 3 µM. 370,000 compounds, 1.3% hits. AID 651821;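 active = inhibition above the plate cutoff, the mean of all test compounds on that plate plus 3 SD, cut at about 35% in these data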;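 also: higher means more dye released from RNA so lower well fluorescence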
ABCB6 inh MLPCN: blocks the human ABCB6 transporter; Q9NP58; 360,000 compounds, 0.19% hits; fluorescence ratio to DMSO, % at 10 µM; K562-ABCB6 porphyrin accumulation, flow cytometry, 1 h; active compounds read low;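 active = fluorescence ratio to DMSO below 75%, the collection mean minus 3 SD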;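 also: signal is porphyrin accumulated inside mitochondria; lower ratio means ABCB6 inhibition with less porphyrin fluorescence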
Target sequence (Q9NP58 whole entry, looked up): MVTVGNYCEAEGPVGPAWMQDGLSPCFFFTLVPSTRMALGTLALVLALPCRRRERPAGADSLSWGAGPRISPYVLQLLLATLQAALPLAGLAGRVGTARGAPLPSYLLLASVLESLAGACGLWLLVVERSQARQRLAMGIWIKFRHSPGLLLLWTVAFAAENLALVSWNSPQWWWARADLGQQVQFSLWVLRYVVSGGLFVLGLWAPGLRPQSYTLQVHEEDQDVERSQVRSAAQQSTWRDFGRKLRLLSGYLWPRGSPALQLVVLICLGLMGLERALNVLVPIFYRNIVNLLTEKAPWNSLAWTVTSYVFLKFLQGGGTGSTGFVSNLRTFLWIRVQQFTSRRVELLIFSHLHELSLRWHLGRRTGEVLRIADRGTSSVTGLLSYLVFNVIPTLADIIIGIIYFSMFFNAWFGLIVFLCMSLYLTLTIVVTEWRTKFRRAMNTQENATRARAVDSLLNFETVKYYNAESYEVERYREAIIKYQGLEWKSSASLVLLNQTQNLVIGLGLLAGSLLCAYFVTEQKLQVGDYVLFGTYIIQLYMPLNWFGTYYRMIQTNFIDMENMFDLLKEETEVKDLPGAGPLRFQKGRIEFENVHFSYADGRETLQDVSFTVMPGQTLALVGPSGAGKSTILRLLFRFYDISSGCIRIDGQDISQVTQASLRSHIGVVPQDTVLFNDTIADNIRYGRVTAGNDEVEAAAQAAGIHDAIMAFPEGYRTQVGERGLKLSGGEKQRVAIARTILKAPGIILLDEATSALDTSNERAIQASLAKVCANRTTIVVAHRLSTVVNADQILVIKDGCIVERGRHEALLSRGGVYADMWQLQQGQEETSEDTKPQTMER
PG9 binder: PG9 antibody binding by small molecule. TR-FRET gp120-PG9 antibody binding. AID 624416. 360,000 compounds, 0.43% hits. inhibition, % at 6.7 µM; in the data active = inhibition above about 8.5%
Each line names hits and unclear results; the compound was inactive in the other large screens.

O=C(CSc1ccccn1)Nc1nonc1[N+](=O)[O-]	Exocytosis inh 58.6
COc1ccc(C2=CC(=O)CCC2)cc1	Exocytosis inh 94
CN(CC(=O)NCC(=O)Nc1ccc(F)cc1)C1CCS(=O)(=O)C1 (configuration not stated)	none
CCCCn1c(N)c(N(CC(C)C)C(=O)COC(=O)C2(c3ccccc3)CC2)c(=O)[nH]c1=O	none
CCCOc1ccc(/C=N/Nc2cccc([N+](=O)[O-])c2)c(O)c1	none
N#CC1=C(c2ccccc2)/C(=C/c2ccccc2)OC1=O	Exocytosis inh 66
COc1ccc(Cl)cc1NC(=O)CSc1nc2sccc2c(=O)[nH]1	rCAG RNA binder 44.6
COc1cccc(C(=O)NCC(=O)N/N=C/c2ccc3c(c2)OCO3)c1	ABCB6 inh MLPCN 73.0
NC(=O)c1ccccc1NC(=O)c1ccccc1Cl	none
O=C(Cc1ccccc1)c1c[nH]c(C(=O)NCCCN2CCOCC2)c1	none
COc1ccc(-c2cc([C@H]3[C@H]4C=CC[C@@H](C)[C@@H]4C(=O)N3Cc3ccccc3)ccc2F)cc1OC	none
COc1ccc(N2CC(C(=O)Nc3c4c(nn3-c3ccccc3)CS(=O)(=O)C4)CC2=O)cc1 (configuration not stated)	none
Cc1c(Cc2ccccc2)c(=O)oc2c(C)c(OCc3nn[nH]n3)ccc12	rCAG RNA binder 58.9
CCOc1cc(/C=N/NC(=O)C(=O)NCCCOC(C)C)cc(Br)c1O	none
Cc1ccccc1CS(=O)(=O)Cc1ccc(C(=O)Nc2cccc(Cl)c2F)o1	none (no result: Exocytosis inh, ABCB6 inh MLPCN, PG9 binder)
CCC(=O)N1CCc2cc(Br)c(S(=O)(=O)CCC(=O)NCCc3ccccc3)cc21	none
COc1ccc(C(=O)/C(=C\c2ccco2)N2C=CC=CC2=C(C#N)C#N)cc1	Exocytosis inh 64.9 (no result: rCAG RNA binder, PG9 binder)
C[C@H]1C2CC(OC(=O)Nc3ccc(C#N)cc3)C(C2)[C@H]2CCCCN21 (some centres not stated)	none (no result: Exocytosis inh, ABCB6 inh MLPCN, PG9 binder)
O=c1[nH]c(/C=C/c2ccccc2F)nc2ccccc12	none
CC(C)(C)NC(=O)C(c1ccccc1)n1c(=O)c(-c2ccco2)nc2ccccc21 (configuration not stated)	rCAG RNA binder 36.3 (no result: ABCB6 inh MLPCN)
Cc1c(/C=N/Nc2nc3ccccc3[nH]2)c2ccccc2n1C	Exocytosis inh 85
COC1=C(Br)C(=O)c2nc(C)ccc2C1=O	Exocytosis inh 98.5
Cc1ccc(S(=O)(=O)N2CCN(C(=O)C3CCN(c4ncnc5sc(C)c(C)c45)CC3)CC2)c(C)c1	ABCB6 inh MLPCN 64
O=C1/C(=C\c2cccc(O)c2)SC(=S)N1Cc1ccccc1	none
O=C(Nc1cccc(C(=O)O)c1)/C(=C\c1ccco1)NC(=O)c1ccccc1Cl	none
CC(=O)CCS(=O)(=O)c1ccc(NC(C)=O)cc1	none
CN(C)CCNc1nc2sc3c(c2c(=O)n1-c1ccccc1)CCCCC3	none
O=C(/C=C/c1ccccc1F)c1cccc([N+](=O)[O-])c1	Exocytosis inh 85
O=C(Nc1ccc(Cl)cc1)C(Cl)C(=O)c1ccccc1 (configuration not stated)	Exocytosis inh 96
CCN1C(=O)[C@H]2[C@@H](c3ccc(OC)cc3)N3C(=O)CN(CCOC)C(=O)[C@@]3(Cc3ccccc3)[C@H]2C1=O	none
COc1cc(C(=O)NCc2ccc(-c3nc4ccccc4o3)cc2)cc(OC)c1OC	PG9 binder 11
C=CCN1C(=O)/C(=C2/Sc3ccccc3N2CCCS(=O)(=O)O)SC1=S	rCAG RNA binder 84.7
Cc1nnc(N(C)C(=O)c2ccc3c(c2)OCO3)s1	none
O=C(Nc1ccccc1)c1ccc2nc(-c3ccco3)c(-c3ccco3)nc2c1	rCAG RNA binder 74
CC(c1ccccc1)C1C(C#N)=C(N)OC2=C1C(=O)CC(C)(C)C2 (configuration not stated)	Exocytosis inh 75.3
Cc1ccc(OCC(=O)NS(=O)(=O)c2ccccc2)cc1	none
FC(F)(F)c1cc(Cl)c2nc(-c3ccccc3)c(Cc3cccc(Cl)c3)n2c1	rCAG RNA binder 41.5
COc1ccc(CCC(C)NC(=O)Cc2ccc(OC)c(OC)c2)c(OC)c1 (configuration not stated)	none
C=CCn1c(Sc2ncc([N+](=O)[O-])s2)n[nH]c1=O	Exocytosis inh 58
COc1ccc(C(=O)O/N=C2\C(=O)N(C)c3ccccc32)cc1	Exocytosis inh 66.3
